Experimental data published in ChEMBL document CHEMBL3988442, “University of Dundee, Small-Polar-MMV Screening Library” (2021).
For some of these results: Entries with a potency or affinity are not part of this list.

Tests used:
Design in all cases: scale not given: direction of the effect not stated beside the values
[1] = molecular target: Protein translocase subunit SecA (Escherichia coli (strain K12)) (UniProt P10408); assay: Assay to Identify E. coli SecA ATPase Inhibitors; format: functional; settings: 30 µM
Sequence of Protein translocase subunit SecA (Escherichia coli (strain K12)) (P10408 whole entry): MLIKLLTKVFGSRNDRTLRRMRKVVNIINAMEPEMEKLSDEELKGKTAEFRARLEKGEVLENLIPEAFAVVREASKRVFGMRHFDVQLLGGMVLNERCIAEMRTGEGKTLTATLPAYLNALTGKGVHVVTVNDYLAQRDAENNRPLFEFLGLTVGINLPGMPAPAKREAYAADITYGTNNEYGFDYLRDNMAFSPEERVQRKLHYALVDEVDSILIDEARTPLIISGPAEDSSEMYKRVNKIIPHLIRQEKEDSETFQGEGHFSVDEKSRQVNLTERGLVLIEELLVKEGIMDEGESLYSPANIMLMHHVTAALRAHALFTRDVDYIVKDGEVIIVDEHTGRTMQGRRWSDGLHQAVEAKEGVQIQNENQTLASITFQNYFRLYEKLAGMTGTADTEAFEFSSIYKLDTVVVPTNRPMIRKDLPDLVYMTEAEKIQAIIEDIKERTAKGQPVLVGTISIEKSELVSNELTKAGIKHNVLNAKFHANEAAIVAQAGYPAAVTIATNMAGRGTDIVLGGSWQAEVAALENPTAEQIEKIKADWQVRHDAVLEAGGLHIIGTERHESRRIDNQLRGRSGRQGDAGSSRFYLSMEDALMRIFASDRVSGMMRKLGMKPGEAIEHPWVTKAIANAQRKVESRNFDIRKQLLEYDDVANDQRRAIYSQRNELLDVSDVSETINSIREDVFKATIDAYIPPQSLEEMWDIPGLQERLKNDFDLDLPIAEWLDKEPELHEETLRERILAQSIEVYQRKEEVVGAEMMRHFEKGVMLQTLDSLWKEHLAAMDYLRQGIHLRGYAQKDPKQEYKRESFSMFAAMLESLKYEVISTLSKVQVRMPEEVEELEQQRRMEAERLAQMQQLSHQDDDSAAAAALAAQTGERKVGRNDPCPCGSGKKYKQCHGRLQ

[2] = molecular target: T1, Ubiquitin-activating enzyme e1, putative (Leishmania donovani (strain BPK282A1)) (UniProt E9BSI1); assay: Leishmania donovani Ubiquitin Activating Enzyme (LdE1); format: functional; settings: 30 µM
T1 sequence (whole entry): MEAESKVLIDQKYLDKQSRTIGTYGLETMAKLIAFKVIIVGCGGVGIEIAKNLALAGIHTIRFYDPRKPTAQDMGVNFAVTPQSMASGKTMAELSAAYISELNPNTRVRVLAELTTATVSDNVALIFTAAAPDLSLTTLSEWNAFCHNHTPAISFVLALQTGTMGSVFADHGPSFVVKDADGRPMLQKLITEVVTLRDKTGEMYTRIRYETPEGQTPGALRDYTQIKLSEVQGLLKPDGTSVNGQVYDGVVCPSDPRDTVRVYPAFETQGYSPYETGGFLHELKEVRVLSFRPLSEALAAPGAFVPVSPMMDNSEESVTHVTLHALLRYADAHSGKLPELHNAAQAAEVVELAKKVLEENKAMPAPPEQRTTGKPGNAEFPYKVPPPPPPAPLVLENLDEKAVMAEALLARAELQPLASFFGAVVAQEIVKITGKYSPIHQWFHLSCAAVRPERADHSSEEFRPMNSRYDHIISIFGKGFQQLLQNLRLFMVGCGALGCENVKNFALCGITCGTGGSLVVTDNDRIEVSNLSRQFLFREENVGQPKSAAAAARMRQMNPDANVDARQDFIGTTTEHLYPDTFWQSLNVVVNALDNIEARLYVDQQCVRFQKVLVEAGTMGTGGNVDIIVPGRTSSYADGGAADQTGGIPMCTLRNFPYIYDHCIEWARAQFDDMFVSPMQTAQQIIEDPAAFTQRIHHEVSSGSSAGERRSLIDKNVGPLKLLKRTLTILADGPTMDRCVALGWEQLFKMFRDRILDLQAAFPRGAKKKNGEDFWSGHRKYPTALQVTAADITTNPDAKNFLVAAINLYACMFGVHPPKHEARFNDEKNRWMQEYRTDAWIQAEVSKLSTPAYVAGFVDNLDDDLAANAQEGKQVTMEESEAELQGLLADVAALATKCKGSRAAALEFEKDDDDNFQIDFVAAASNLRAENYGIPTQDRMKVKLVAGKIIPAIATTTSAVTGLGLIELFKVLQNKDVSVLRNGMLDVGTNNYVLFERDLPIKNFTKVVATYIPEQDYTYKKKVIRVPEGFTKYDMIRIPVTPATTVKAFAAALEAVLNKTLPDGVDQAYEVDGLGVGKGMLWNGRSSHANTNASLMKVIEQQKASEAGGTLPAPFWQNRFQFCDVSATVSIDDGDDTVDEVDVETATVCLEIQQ

[3] = molecular target: AMP-activated protein kinase, AMPK (Homo sapiens) (UniProt P54646+O43741+P54619+Q9UGJ0+Q9Y478+Q13131+Q9UGI9); assay: AMP-dependent Kinase enzyme assay. An in vitro enzyme assay that detects ADP turnover that is directly proportional to AMPK activity. This uses naive AMPK that is activated during the assay with MK-8722; format: functional; settings: 30 µM
[4] = molecular target: Sialic acid-binding Ig-like lectin 9 (Homo sapiens) (UniProt Q9Y336); assay: Hs-Siglec9 ALPHAscreen SOP 20170721; settings: 10 µM
Sequence of Sialic acid-binding Ig-like lectin 9 (Homo sapiens) (Q9Y336 whole entry): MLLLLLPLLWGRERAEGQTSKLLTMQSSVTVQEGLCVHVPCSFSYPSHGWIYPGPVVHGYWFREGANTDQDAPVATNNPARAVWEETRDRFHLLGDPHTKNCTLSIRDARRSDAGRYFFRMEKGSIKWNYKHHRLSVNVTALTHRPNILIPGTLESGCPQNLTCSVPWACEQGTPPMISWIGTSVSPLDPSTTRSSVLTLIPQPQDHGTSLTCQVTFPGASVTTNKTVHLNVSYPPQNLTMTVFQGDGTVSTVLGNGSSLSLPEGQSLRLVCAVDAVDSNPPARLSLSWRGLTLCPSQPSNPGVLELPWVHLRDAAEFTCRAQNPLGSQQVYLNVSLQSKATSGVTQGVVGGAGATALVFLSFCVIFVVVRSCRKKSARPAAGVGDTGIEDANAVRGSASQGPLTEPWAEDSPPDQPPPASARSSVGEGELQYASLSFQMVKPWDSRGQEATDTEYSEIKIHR

Trypanosoma cruzi = assay: Trypanosoma cruzi phosphomannomutase and mannose-1-phosphate guanylyltransferase assay; format: functional; settings: 10 µM
[5] = molecular target: T2, Arginase-2, mitochondrial (Homo sapiens) (UniProt P78540); assay: in vitro enzyme assay to detect the production of urea directly proportional to the activity of Arginase II; format: functional; settings: 33.3 µM; also: in the data most compounds retested in dose-response had high values
T2 sequence (whole entry): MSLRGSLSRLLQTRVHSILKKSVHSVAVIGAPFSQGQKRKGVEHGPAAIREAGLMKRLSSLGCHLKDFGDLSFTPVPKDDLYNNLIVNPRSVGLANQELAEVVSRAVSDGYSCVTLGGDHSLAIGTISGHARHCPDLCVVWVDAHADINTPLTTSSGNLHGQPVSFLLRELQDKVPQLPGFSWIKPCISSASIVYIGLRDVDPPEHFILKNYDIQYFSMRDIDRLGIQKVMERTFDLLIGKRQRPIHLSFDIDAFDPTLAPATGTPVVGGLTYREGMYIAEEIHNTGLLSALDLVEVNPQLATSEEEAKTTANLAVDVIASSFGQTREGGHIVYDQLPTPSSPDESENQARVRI

[6] = molecular target: T3, Proteasome subunit beta (Trypanosoma cruzi) (UniProt O96673); assay: Trypanosoma cruzi proteasome chymotrypsin-like activity (TcProtChymo) assay.; also: in the data most compounds retested in dose-response had high values; format: functional; settings: 9.37 µM
T3 sequence (whole entry): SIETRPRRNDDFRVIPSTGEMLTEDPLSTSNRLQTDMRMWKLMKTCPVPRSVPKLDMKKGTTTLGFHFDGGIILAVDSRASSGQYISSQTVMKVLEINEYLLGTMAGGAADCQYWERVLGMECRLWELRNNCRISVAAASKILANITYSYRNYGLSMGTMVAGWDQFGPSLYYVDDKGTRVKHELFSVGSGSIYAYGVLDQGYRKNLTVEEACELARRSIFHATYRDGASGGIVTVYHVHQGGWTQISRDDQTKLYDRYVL

Homo sapiens = organism: Homo sapiens; assay: To identify inhibition of the IFN signalling (Jak-Stat) pathway via expression of an eGFP reporter gene under the control of an IFN-stimulated response element (ISRE) containing MxA promoter.; format: functional; settings: 30 µM
[7] = molecular target: T4, Tyrosyl-tRNA synthetase, putative (Trypanosoma cruzi (strain CL Brener)) (UniProt Q4DSP6); assay: Trypanosoma cruzi tyrosyl tRNA synthetase (TcYRS) _High Tyrosine SOP; format: functional; settings: 30 µM; also: in the data most compounds retested in dose-response had high values
T4 sequence (whole entry): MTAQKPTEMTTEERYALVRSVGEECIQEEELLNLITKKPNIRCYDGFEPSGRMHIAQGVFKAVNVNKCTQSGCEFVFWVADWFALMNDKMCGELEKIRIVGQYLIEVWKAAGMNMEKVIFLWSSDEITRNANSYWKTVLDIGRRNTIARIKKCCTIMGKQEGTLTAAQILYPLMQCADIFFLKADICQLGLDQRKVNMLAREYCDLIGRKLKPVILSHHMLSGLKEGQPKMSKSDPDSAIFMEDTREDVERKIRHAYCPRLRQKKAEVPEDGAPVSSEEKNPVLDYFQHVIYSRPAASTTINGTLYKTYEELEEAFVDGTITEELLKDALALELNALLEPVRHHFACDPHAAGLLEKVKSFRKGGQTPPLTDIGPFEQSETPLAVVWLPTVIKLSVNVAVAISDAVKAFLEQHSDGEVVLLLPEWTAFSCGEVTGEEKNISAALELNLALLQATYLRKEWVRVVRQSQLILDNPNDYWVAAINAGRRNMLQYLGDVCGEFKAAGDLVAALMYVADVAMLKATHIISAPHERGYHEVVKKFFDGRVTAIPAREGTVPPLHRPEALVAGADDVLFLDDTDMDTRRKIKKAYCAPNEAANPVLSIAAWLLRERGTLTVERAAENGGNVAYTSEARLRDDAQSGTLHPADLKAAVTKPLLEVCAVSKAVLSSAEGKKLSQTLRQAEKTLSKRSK

[8] = molecular target: T4, Tyrosyl-tRNA synthetase, putative (Trypanosoma cruzi (strain CL Brener)); assay: Trypanosoma cruzi tyrosyl tRNA synthetase (TcYRS) SOP; format: functional; settings: 30 µM
[9] = molecular target: Chromo domain-containing protein 1 (Saccharomyces cerevisiae (strain ATCC 204508 / S288c) (Baker's yeast)) (UniProt P32657); assay: ScCHD-1 Enzyme Inhibition Assay; format: functional; settings: 30 µM; also: in the data most compounds retested in dose-response had high values
Sequence of Chromo domain-containing protein 1 (Saccharomyces cerevisiae (strain ATCC 204508 / S288c) (Baker's yeast)) (P32657 whole entry, the tested form may be a part): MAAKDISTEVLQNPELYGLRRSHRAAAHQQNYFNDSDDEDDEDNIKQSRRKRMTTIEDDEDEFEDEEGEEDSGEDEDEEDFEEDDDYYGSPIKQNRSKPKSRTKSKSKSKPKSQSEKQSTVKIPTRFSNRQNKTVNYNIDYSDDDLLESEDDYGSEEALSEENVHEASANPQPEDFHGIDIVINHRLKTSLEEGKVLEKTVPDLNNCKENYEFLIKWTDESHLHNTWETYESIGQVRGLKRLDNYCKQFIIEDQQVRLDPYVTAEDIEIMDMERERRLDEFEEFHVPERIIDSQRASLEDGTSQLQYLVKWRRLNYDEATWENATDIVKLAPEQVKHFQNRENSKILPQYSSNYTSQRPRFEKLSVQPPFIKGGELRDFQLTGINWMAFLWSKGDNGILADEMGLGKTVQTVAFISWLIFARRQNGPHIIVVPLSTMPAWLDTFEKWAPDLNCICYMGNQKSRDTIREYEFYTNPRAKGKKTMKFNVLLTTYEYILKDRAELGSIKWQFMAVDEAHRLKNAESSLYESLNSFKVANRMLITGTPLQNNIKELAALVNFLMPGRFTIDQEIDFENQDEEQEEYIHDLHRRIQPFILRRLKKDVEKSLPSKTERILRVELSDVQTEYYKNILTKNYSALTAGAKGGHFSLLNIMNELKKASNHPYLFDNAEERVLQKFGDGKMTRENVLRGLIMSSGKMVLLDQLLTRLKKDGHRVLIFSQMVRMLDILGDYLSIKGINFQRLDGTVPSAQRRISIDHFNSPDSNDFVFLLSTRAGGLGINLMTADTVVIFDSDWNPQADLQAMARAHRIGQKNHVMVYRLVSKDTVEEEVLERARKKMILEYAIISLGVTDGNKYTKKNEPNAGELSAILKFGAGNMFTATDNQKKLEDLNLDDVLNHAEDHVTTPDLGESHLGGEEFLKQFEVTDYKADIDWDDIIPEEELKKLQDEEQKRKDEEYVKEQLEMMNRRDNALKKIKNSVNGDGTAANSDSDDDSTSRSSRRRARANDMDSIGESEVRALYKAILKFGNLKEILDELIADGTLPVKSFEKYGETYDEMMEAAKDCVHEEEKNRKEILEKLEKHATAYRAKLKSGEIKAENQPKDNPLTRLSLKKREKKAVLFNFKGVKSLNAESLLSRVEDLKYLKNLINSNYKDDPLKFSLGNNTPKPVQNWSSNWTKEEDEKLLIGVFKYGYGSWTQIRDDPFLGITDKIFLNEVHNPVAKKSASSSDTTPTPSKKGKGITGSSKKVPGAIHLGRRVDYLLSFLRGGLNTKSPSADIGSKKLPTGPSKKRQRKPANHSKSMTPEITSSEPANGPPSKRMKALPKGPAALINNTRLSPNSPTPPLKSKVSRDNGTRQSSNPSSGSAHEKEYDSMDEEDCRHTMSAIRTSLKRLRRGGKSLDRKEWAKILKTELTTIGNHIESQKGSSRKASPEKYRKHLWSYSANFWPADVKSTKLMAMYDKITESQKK

SMILES | Percent Effect [1] [%] | Percent Effect [2] [%] | Percent Effect [3] [%] | Percent Effect [4] [%] | Percent Effect (Trypanosoma cruzi) [%] | Percent Effect [5] [%] | Percent Effect [6] [%] | Percent Effect (Homo sapiens) [%] | Percent Effect [7] [%] | Percent Effect [8] [%] | Percent Effect [9] [%]
Cc1ccc(CN2CCOC3(CCCN(C(=O)c4ccco4)C3)C2)s1 (stereo unspecified) | -0.789 | 15.6 | -0.0266 | 8.56 | 5.41 | -19.3 | 17.6 | -8.94 | 6.45 | 13.6 | -2.11
O=C(c1ccccn1)N1C[C@@H]2CC[C@H](C1)N(C(=O)CCc1cccs1)C2 | -6.27 | 5.2 | 2.15 | 9.38 | 6.59 | -74.5 | 13.1 | -10.3 | 3.23 | 8.64 | 2.24
O=C1CCC2(CCN(Cc3cc(F)cc(F)c3)CC2)CN1CCO | -6.11 | 4.17 | -0.613 | 0.944 | 1.85 | -24.7 | 9.12 | -8.34 | 3.16 | 10.3 | -0.52
Cc1ccc(NC(C)C(=O)NCc2cccs2)cc1C (stereo unspecified) | -1.89 | 16.4 | 6.74 | 8.58 | 0.196 | -4.54 | 17.8 | 21.3 | -1.07 | 20 | -5.22
CCCN(Cc1ccccc1)Cn1nc(C)c2c(C)onc2c1=O | -7 | 10.8 | -10.2 | 25.6 | 4.62 | -4.81 | 1.98 | 8.04 | 5.42 | 18.5 | -13.4
Cc1cc(C)n(C2CN(CC(=O)N3CCOCC3)C2)n1 | -2.95 | 1.27 | 6.75 | 3.92 | 0.103 | 3.66 | 11.2 | -2 | 10.4 | 7.59 | 0.125
COCCOc1ccc(NC(=O)N(C)Cc2ccsc2)cn1 | 1.05 | 17.7 | -9.72 | -8.23 | -9.35 | 2.28 | 7.94 | 12.9 | 2.46 | 13.9 | -6.06
C1CC(c2noc(C3CC3)n2)CN(Cc2noc(C3CC3)n2)C1 (stereo unspecified) | -3.36 | 0 | -13.1 | 11.5 | -3.11 | -1.6 | 1.62 | -3.78 | 0.493 | 1.24 | 1.88
COCCOc1ccccc1CNCc1c(C)nn(C)c1N(C)C | -4.61 | 8.11 | -17.4 | -0.683 | -2.92 | -0.802 | 1.26 | -12 | 5.42 | 11.1 | -4.5
Cc1cc(C)n(C2CN(CC(O)c3ccc(F)cc3)C2)n1 (stereo unspecified) | -2.64 | -15.6 | -6.46 | 8.34 | 0.936 | -5.34 | 12.3 | 4.19 | 6.8 | 12.2 | -6.46
O=c1c2cnc(N3CCCCC3)nc2ccn1-c1ccccc1 | -4.04 | 9.33 | -3.82 | -5.64 | 4.71 | -7.22 | 15 | 8.11 | 2.12 | 10.3 | -8.21
